Sampled rows, rich in hits. Any-hit rate of the full collection: about 3.3%.
AmpC detergent = qHTS Inhibitors of AmpC Beta-Lactamase (assay with detergent) | Potency, µM (series often up to 114 µM), usual class: inhibitors | P00811 | hit rate 0.041% among 370,000 | AmpC hydrolysis of nitrocefin, absorbance 480 nm, 0.01% Triton; further: nearly all actives have a fitted effect of over 25% in size
Target sequence (P00811 whole entry, looked up): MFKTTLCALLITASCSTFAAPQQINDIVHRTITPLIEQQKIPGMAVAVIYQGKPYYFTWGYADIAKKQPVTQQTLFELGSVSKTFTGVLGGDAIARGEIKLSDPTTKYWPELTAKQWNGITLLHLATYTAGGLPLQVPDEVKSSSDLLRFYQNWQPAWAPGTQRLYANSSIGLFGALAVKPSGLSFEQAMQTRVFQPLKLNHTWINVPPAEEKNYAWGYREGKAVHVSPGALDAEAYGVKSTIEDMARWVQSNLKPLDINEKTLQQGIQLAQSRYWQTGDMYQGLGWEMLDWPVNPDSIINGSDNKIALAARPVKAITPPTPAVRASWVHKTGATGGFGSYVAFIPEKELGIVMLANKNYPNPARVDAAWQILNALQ
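AmpC (5.3 nM in the dispensed reagent) in 20 mM phosphate pH 7.0 with 0.01% (detergent screen) or 0.0001% Triton X-100 was preincubated with compounds for 15 min at room temperature. Nitrocefin was then added from an 800 uM solution, and hydrolysis was followed at 480 nm.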
Sm TGR block = qHTS Assay for the Inhibitors of Schistosoma Mansoni Peroxiredoxins | Schistosoma mansoni thioredoxin glutathione reductase (TGR), Q962Y6 | purified TGR, DTNB reduction, TNB absorbance 405 nm | Potency, µM (series often up to 114 µM), usual class: inhibitors | hit rate 3% among 360,000 | AID 485364, 2010; further: nearly all actives have a fitted effect of over 60% in size
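TGR 20 nM + NADPH 100 uM (dispensed conc.), cpd preinc 15 min RT; start with NADPH (500 uM addition) then DTNB (15 mM addition). Kinetic TNB absorbance, 405 nm filter. Four-parameter Hill fit across titration.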
AmpC no deterg = qHTS Inhibitors of AmpC Beta-Lactamase (assay without detergent) | AmpC nitrocefin hydrolysis, absorbance 480 nm, 0.0001% Triton | Potency, µM (highest dose often 57.1 µM), hits mostly inhibitors | hit rate 0.52% among 330,000 | AID 485341, 2010; further: nearly all actives have a fitted effect of over 20% in size
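20 mM phosphate pH 7.0 + 0.01% (detergent screen) or 0.0001% Triton X-100; 5.3 nM AmpC reagent; cpd preinc 15 min RT; nitrocefin (800 uM stock) to start; A480 q20 s × 4 min; Activity was normalised to no-enzyme and no-compound control wells.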
Each line names hits and unclear results; the compound was inactive in the other large screens. The call rests on the fitted dose curve; in most records, active means well fitted curve in the direction sought with a large enough effect; inconclusive means small, poorly fitted or top-dose-only effect, or another doubt; inactive means no such curve, though single readings can be large; an effect the other way counts as inactive or inconclusive.

Fc1ccc2c(c1)C(c1ccncc1)=NNC(c1ccccc1)=N2	none
O=C(NCc1ccco1)c1ccc2c(c1)N(Cc1ccccc1F)C(=O)c1ccccc1S2(=O)=O	none (no result: AmpC no deterg)
NC(=O)c1c(NC(=O)c2ccc([N+](=O)[O-])o2)sc2c1CCCC2	AmpC detergent inconclusive
CCC(=O)N(CC)C1=C(O)c2ccccc2C(=O)C1=O	Sm TGR block 0.282µM
Oc1c(C(Nc2nccs2)c2ccc(C(F)(F)F)cc2)ccc2cccnc12 (stereo not given)	none
Cc1ccc(SC[C@H](c2ccccc2)N2CCN(CCc3ccccc3)CCC2=O)cc1	Sm TGR block inconclusive
CCCNC(=O)c1c(N)n(Cc2ccco2)c2nc3ccccc3nc12	none
CCOC(=O)C1=C(C)N(C)C(C)=C(C(=O)OCC)C1c1cccnc1	AmpC detergent inconclusive
CC1CN(C(NC(=O)C(C)(C)C)C(Cl)(Cl)Cl)CC(C)O1 (stereo not given)	Sm TGR block 35µM
O=C(CCNc1cccc(F)c1)c1cccc([N+](=O)[O-])c1	Sm TGR block 0.28µM
Cc1ccc(S(=O)(=O)Nc2cc(C(C(=O)OC(C)C)C(=O)C(F)(F)F)c(O)c3ccccc23)c(C)c1 (stereo not given)	none
CC1CCCN(CCC(=O)c2ccc(Br)cc2)C1 (stereo not given)	none
Cc1sc(NC(=O)c2ccco2)c(C(c2cccnc2)N2CCN(C)CC2)c1C (stereo not given)	Sm TGR block 35µM
Cc1ccccc1CN(C)C(=O)c1ccc2ccccc2n1	AmpC detergent inconclusive
O=C(Cn1cc2c(n1)CCCCC2)NCCCN1CCOCC1	AmpC detergent inconclusive, AmpC no deterg 44.7µM
COc1cc(-c2nc(S(=O)(=O)c3ccc(C)cc3)c(N3CCOCC3)o2)cc(OC)c1OC	Sm TGR block inconclusive
O=C(c1ccco1)N(Cc1cccc(F)c1)C1CCS(=O)(=O)C1 (stereo not given)	none
Cc1cc(C)n2nc(C(=O)NNC(=O)c3ccccc3)nc2n1	none
CC(=O)NC(NC(C)=O)c1cccc(OCc2ccccc2)c1	none
CN1CCN(CC(=O)N2N=C(c3cccs3)CC2c2ccco2)CC1 (stereo not given)	none
CCNCc1cc(Cl)cc(OC)c1OC(C)C	none
COC(=O)CN(C)C(=O)CC1C(=O)NCCN1CC(C)(C)C (stereo not given)	Sm TGR block inconclusive
O=C(CCl)N1N=C(c2cccs2)CC1c1ccco1 (stereo not given)	Sm TGR block 2.51µM
Cc1ccc(CN(C(=O)COc2cccc([N+](=O)[O-])c2)c2ccccn2)o1	Sm TGR block 50µM (no result: AmpC no deterg)
COc1ccc(S(=O)(=O)n2nc(OC(=O)c3ccccc3)cc2N)cc1	none
Cc1ccc(/C=C/C(=O)NCc2ccc(S(N)(=O)=O)cc2)o1	none (no result: Sm TGR block)
Cc1ccc(NC(=O)C2CCN(S(=O)(=O)c3c(C)nn(C)c3C)CC2)c(Cl)c1	none
O=C(/C=C/c1ccc([N+](=O)[O-])s1)N1CCCC1	Sm TGR block 28.2µM
Nc1ccc2oc(Cc3ccc(Cl)cc3)nc2c1	Sm TGR block 14.1µM (no result: AmpC no deterg)
S=c1[nH]nc(-c2cccnc2)n1C1CCCCC1	AmpC detergent inconclusive
CN(CCC#N)C(=O)COC(=O)c1ccccc1C(=O)c1ccc(Cl)c([N+](=O)[O-])c1	Sm TGR block 13µM
COC(=O)c1ccc(NC(=O)CC2C(=O)N(c3ccccc3)C(=O)N2Cc2ccco2)cc1 (stereo not given)	Sm TGR block inconclusive (no result: AmpC no deterg)
COc1ccc(Cc2nnc(NC(=O)C(C)(C)C)s2)cc1	none
COc1ccccc1C1C(C#N)=C(N)Oc2cc(C)n(Cc3ccccn3)c(=O)c21 (stereo not given)	Sm TGR block 35µM
COc1cc(C(=O)NNC(=O)C2CCCC2)cc(OC)c1OC	none
COc1ccc(/C=C/C(=O)NCCc2ccc(S(N)(=O)=O)cc2)cc1	none
O=C1CC(N2CCc3ccccc32)C(=O)N1c1ccccc1 (stereo not given)	none
Cc1ccc(NC(=O)C2CCCN(S(=O)(=O)c3cn(C(C)C)cn3)C2)c(C)c1 (stereo not given)	none (no result: AmpC no deterg)
COc1ccc(NC(=O)CC2C(=O)N(c3cccc(OC)c3)C(=O)N2Cc2ccco2)cc1 (stereo not given)	Sm TGR block 45µM
Cc1cccc(-c2nc(CS(=O)CC(=O)NCc3ccco3)c(C)o2)c1 (stereo not given)	AmpC detergent inconclusive, Sm TGR block inconclusive
C[C@H]1CN([C@@H](C)CO)C(=O)c2cccc(NC(=O)c3cnccn3)c2O[C@@H]1CN(C)C(=O)Nc1ccc2c(c1)OCO2	none (no result: AmpC detergent, Sm TGR block)
C#CCNC(=O)C1=C[C@H](c2csc3ccccc23)C[C@H](OCCCCO)O1	Sm TGR block 45µM
CN1CC(=O)N(CC(=O)N2N=C(c3ccc(Cl)cc3)CC2c2ccco2)C1=O (stereo not given)	Sm TGR block 22.4µM
O=[N+]([O-])c1ccc(O)c(C=Nc2ccc3oc(Cc4ccc(Cl)cc4)nc3c2)c1	Sm TGR block 50.1µM
Cn1c(=O)c(=O)n(C)c2cc(N3CCOCC3)c(NS(=O)(=O)c3ccc(Br)cc3)cc21	Sm TGR block 25.1µM
CC(NC(=O)c1ccc(OC2CCN(S(=O)(=O)N(C)C)CC2)cc1)C1CC1 (stereo not given)	none
O=C1NC(=O)N(c2ccccc2)C(=O)/C1=C/C=C/c1ccco1	Sm TGR block 10µM
Fc1ccc(-c2cc3ncc4c(n3n2)-c2cc(Cl)ccc2OC4)cc1	none (no result: AmpC no deterg)
O=C(Cc1ccc(F)cc1)OCC(=O)c1cc2ccccc2o1	none
C=CCN(c1ccccc1)S(=O)(=O)c1cccc(C(=O)Nc2nc3ccccc3[nH]2)c1	AmpC no deterg 10µM
O=S(=O)(CCN1CCSCC1)c1ccc(Cl)cc1	none
Cc1ccc(S(=O)(=O)Nc2ccccc2F)cc1C(=O)NCc1ccco1	none
COc1ccc(CNC(=O)CS(=O)Cc2nc(-c3ccc(OC)c(OC)c3)oc2C)cc1 (stereo not given)	Sm TGR block 25µM
CCC1CCc2c(c3ccccc3[nH]c2=O)O1 (stereo not given)	none
Cc1cccc(NC(=O)C2C3CCC4C(CCC32)C4(Cl)Cl)c1 (stereo not given)	AmpC no deterg 31.6µM
Nc1nc(O)c(N=Nc2ccc(S(N)(=O)=O)cc2)c(=O)[nH]1	none
O=[N+]([O-])c1ccc(O)c(C=Nc2ccc3c(c2)OCCO3)c1	none
Cc1c(-c2cccc(Cl)c2)nc2ccccc2c1C(=O)NC1CC1	none
CCOC(=O)/C(C)=N/Nc1nc(-c2ccc(NC(C)=O)cc2)cs1	Sm TGR block 11.2µM
O=C(CCl)N1N=C(c2ccco2)CC1c1ccco1 (stereo not given)	Sm TGR block 6.31µM
CCCOC1CCCN(C(=O)CCc2nnc(-c3ccc4c(c3)OCO4)o2)C1 (stereo not given)	none
O=C1CCC/C(=N/NC(=O)c2ccc(NS(=O)(=O)c3cccs3)cc2)C1	Sm TGR block inconclusive, AmpC no deterg inconclusive
COc1ccc2cc(C3CC(c4ccco4)=NN3S(=O)(=O)c3ccccc3)c(Cl)nc2c1 (stereo not given)	none
